Activity calls are given as the source filed them. The calls were made as follows: active = hit-call score of the fitted dose curve at least 0.9, where 1 is the maximum; inactive = score below 0.9.
Legend:
[1] = CEETOX_H295R_PROG: CeeTox H295R High-throughput Steroidogenesis Assay for Progesterone (PROG) (AID 2283442); settings: actives raise or lower the signal;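 as to AC50: human H295R adrenal cells primed with 10 µM forskolin before dosing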
Procedure, shortened: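 H295R adrenal cells prestimulated 48 h with 10 uM forskolin, then exposed 48 h to test chemical in 0.1% DMSO. Progesterone in medium quantified by HPLC-MS/MS after MTBE extraction; viability checked by MTT in same wells.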

[2] = read-out: Tumor necrosis factor receptor superfamily member 6 (Homo sapiens) (UniProt P25445); experiment: LTEA_HepaRG_FAS: Life Technologies and Expression Analysis (LTEA) Assay for Fas cell surface death receptor (FAS) using HepaRG (AID 2283447); settings: mRNA level, 48 h; actives raise or lower the signal
Procedure, shortened: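 Differentiated HepaRG cells in serum-free induction medium were exposed 48 h to 8 half-log concentrations up to 100 uM in 0.5% DMSO, in duplicate. FAS mRNA was measured by qRT-PCR normalised to ACTB, GAPDH and POLR2A; bidirectional fit versus DMSO.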

[3] = read-out: Fatty acid synthase (Homo sapiens) (UniProt P49327); experiment: LTEA_HepaRG_FASN: Life Technologies and Expression Analysis (LTEA) Assay for Fatty Acid Synthase (FASN) using HepaRG (AID 2283448); settings: mRNA level, 48 h; actives raise or lower the signal
Procedure, shortened: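 HepaRG, 48 h exposure, 8-pt half-log series top 100 uM, 0.5% DMSO vehicle, duplicates. Readout: FASN transcript by Fluidigm qRT-PCR; housekeeping-normalized; bidirectional curve fit vs DMSO baseline.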

[4] = read-out: Cyclin D2 (CCND2), CCND2 (gene 894); experiment: LTEA_HepaRG_CCND2: Life Technologies and Expression Analysis (LTEA) Assay for Cyclin D2 (CCND2) using HepaRG (AID 2283449); settings: mRNA level, 48 h; actives raise or lower the signal;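 also: CCND2 transcript measured by TaqMan qRT-PCR and normalised to three housekeeping genes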
Procedure, shortened: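 HepaRG, 48 h dosing, 8-pt half-log curve from 100 uM, 0.5% DMSO; duplicate wells. Readout: CCND2 transcript by microfluidic qRT-PCR, housekeeping-normalised; bidirectional fit vs DMSO baseline.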

[5] = read-out: Cyclin Dependent Kinase Inhibitor 1A (CDKN1A), CDKN1A (gene 1026); experiment: LTEA_HepaRG_CDKN1A: Life Technologies and Expression Analysis (LTEA) Assay for Cyclin Dependent Kinase Inhibitor 1A (CDKN1A) using HepaRG (AID 2283450); settings: mRNA level, 48 h; actives raise or lower the signal
Procedure, shortened: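 Differentiated HepaRG cells in serum-free induction medium, exposed 48 h in duplicate to eight half-log concentrations up to 100 uM in 0.5% DMSO. mRNA measured by TaqMan qRT-PCR, normalized to ACTB, GAPDH, POLR2A; bidirectional fit versus DMSO.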

[6] = read-out: Cyclin D1 (CCND1), CCND1 (gene 595); experiment: LTEA_HepaRG_CCND1: Life Technologies and Expression Analysis (LTEA) Assay for Cyclin D1 (CCND1) using HepaRG (AID 2283451); settings: mRNA level, 48 h; actives raise or lower the signal
Procedure, shortened: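 Differentiated HepaRG cells exposed 48 h in serum-free induction medium to eight half-log concentrations from 100 uM top, 0.5% DMSO, duplicates. CCND1 mRNA measured by Fluidigm TaqMan qRT-PCR, normalised to ACTB, GAPDH, POLR2A; bidirectional fit.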

[7] = read-out: catalase (CAT), CAT (gene 847); experiment: LTEA_HepaRG_CAT: Life Technologies and Expression Analysis (LTEA) Assay for catalase (CAT) using HepaRG (AID 2283452); settings: mRNA level, 48 h; actives raise or lower the signal
Procedure, shortened: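 HepaRG cells in serum-free induction medium, 0.5% DMSO vehicle, exposed 48 h in duplicate over 8 half-log concentrations from 100 uM. CAT mRNA measured by qRT-PCR, normalized to ACTB, GAPDH, POLR2A; bidirectional fit versus DMSO.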

[8] = read-out: CFLAR gene, CFLAR (gene 8837); experiment: LTEA_HepaRG_CFLAR: Life Technologies and Expression Analysis (LTEA) Assay for CFLAR gene using HepaRG (AID 2283455); settings: mRNA level, 48 h; actives raise or lower the signal
Procedure, shortened: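 qRT-PCR read-out (Fluidigm/TaqMan) of CFLAR mRNA, normalized to three housekeeping genes, in differentiated human HepaRG cells after 48 h chemical exposure; 8-point half-log series from 100 uM in 0.5% DMSO; bidirectional curve fitting versus DMSO.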

[9] = read-out: Forkhead box O1 (FOXO1), FOXO1 (gene 2308); experiment: LTEA_HepaRG_FOXO1: Life Technologies and Expression Analysis (LTEA) Assay for Forkhead box O1 (FOXO1) using HepaRG (AID 2283456); settings: mRNA level, 48 h; actives raise or lower the signal
Procedure, shortened: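 HepaRG, 48 h exposure, 8-pt half-log series from 100 uM in 0.5% DMSO, duplicates; Fluidigm qRT-PCR mRNA, housekeeping-normalised; bidirectional fit vs DMSO baseline.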

[10] = read-out: growth arrest and DNA damage 45 (GADD45A), GADD45A (gene 1647); experiment: LTEA_HepaRG_GADD45A: Life Technologies and Expression Analysis (LTEA) Assay for growth arrest and DNA damage 45 (GADD45A) using HepaRG (AID 2283458); settings: mRNA level, 48 h; actives raise or lower the signal
Procedure, shortened: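 HepaRG, 48 h exposure, 8 conc. (top 100 uM, half-log steps), 0.5% DMSO vehicle, duplicates. Read-out: qRT-PCR mRNA level, housekeeping-normalized (ACTB/GAPDH/POLR2A). Curves fit bidirectionally vs DMSO baseline.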

[11] = read-out: Forkhead box O3 (FOXO3), FOXO3 (gene 2309); experiment: LTEA_HepaRG_FOXO3: Life Technologies and Expression Analysis (LTEA) Assay for Forkhead box O3 (FOXO3) using HepaRG (AID 2283459); settings: mRNA level, 48 h; actives raise or lower the signal
Procedure, shortened: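 qRT-PCR readout of FOXO3 transcript, normalized to three housekeeping genes (ACTB, GAPDH, POLR2A); gain or loss fitted against 0.5% DMSO vehicle. HepaRG cells, 48 h chemical exposure, 8-point half-log series, top 100 uM.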

[12] = read-out: ABC Transporter (ABCB1), ABCB1 (gene 5243); experiment: LTEA_HepaRG_ABCB1: Life Technologies and Expression Analysis (LTEA) Assay for ABC Transporter (ABCB1) using HepaRG (AID 2283460); settings: mRNA level, 48 h; actives raise or lower the signal
Procedure, shortened: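 HepaRG, 48 h exposure, 8-pt half-log series from 100 uM, 0.5% DMSO vehicle, duplicates. Readout: ABCB1 transcript by Fluidigm TaqMan qRT-PCR, housekeeping-normalized; bidirectional curve fit vs DMSO baseline.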

[13] = read-out: growth arrest and DNA damage 45 (GADD45B), GADD45B (gene 4616); experiment: LTEA_HepaRG_GADD45B: Life Technologies and Expression Analysis (LTEA) Assay for growth arrest and DNA damage 45 (GADD45B) using HepaRG (AID 2283461); settings: mRNA level, 48 h; actives raise or lower the signal
Procedure, shortened: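 Differentiated human HepaRG cells in serum-free induction medium exposed 48 h in duplicate to eight concentrations, top 100 uM, half-log steps, 0.5% DMSO. GADD45B mRNA by TaqMan qRT-PCR, normalized to ACTB, GAPDH, POLR2A; bidirectional fit versus DMSO.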

[14] = read-out: ABC Transporter (ABCC3), ABCC3 (gene 8714); experiment: LTEA_HepaRG_ABCC3: Life Technologies and Expression Analysis (LTEA) Assay for ABC Transporter (ABCC3) using HepaRG (AID 2283462); settings: mRNA level, 48 h; actives raise or lower the signal
Procedure, shortened: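 Differentiated human HepaRG cells exposed 48 h in serum-free induction medium, 0.5% DMSO vehicle, 8-point half-log series to 100 uM in duplicate. ABCC3 mRNA by qRT-PCR, normalised to ACTB, GAPDH, POLR2A; bidirectional fit vs DMSO.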

[15] = read-out: ABC Transporter (ABCB11), ABCB11 (gene 8647); experiment: LTEA_HepaRG_ABCB11: Life Technologies and Expression Analysis (LTEA) Assay for ABC Transporter (ABCB11) using HepaRG (AID 2283463); settings: mRNA level, 48 h; actives raise or lower the signal
Procedure, shortened: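 HepaRG, 48 h exposure, 8-pt half-log CRC top 100 uM, 0.5% DMSO vehicle, duplicates. Readout: TaqMan qRT-PCR of ABCB11 mRNA, housekeeping-normalized (ACTB/GAPDH/POLR2A). Bidirectional fit vs DMSO baseline.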

[16] = read-out: ABC Transporter (ABCC2), ABCC2 (gene 1244); experiment: LTEA_HepaRG_ABCC2: Life Technologies and Expression Analysis (LTEA) Assay for ABC Transporter (ABCC2) using HepaRG (AID 2283464); settings: mRNA level, 48 h; actives raise or lower the signal
Procedure, shortened: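 Differentiated HepaRG cells in serum-free induction medium exposed 48 h to eight half-log concentrations up to 100 uM, 0.5% DMSO, in duplicate. ABCC2 mRNA measured by qRT-PCR (TaqMan, Fluidigm), normalized to ACTB, GAPDH and POLR2A. Fitted in both directions against DMSO.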

[17] = read-out: Broad substrate specificity ATP-binding cassette transporter ABCG2 (Homo sapiens) (UniProt Q9UNQ0); experiment: LTEA_HepaRG_ABCG2: Life Technologies and Expression Analysis (LTEA) Assay for ABC Transporter (ABCG2) using HepaRG (AID 2283465); settings: mRNA level, 48 h; actives raise or lower the signal
Procedure, shortened: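 HepaRG, 48 h exposure, 8-pt half-log series from 100 uM, 0.5% DMSO vehicle, duplicates. Readout: ABCG2 transcript by qRT-PCR (Fluidigm array), housekeeping-normalized; bidirectional curve fit relative to DMSO baseline.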

[18] = read-out: flavin-containing dimethylaniline monooxygenases 3 (FMO3), FMO3 (gene 2328); experiment: LTEA_HepaRG_FMO3: Life Technologies and Expression Analysis (LTEA) Assay for flavin-containing dimethylaniline monooxygenases 3 (FMO3) using HepaRG (AID 2283453); settings: mRNA level, 48 h; actives raise or lower the signal
Procedure, shortened: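 Eight-point concentration-response in serum-free HepaRG cultures (top 100 uM, 0.5% DMSO, 48 h). Read-out: FMO3 mRNA level normalized to three endogenous control genes, fitted bidirectionally versus vehicle.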

[19] = read-out: Cytochrome P450 (CYP1A1), CYP1A1 (gene 1543); experiment: LTEA_HepaRG_CYP1A1: Life Technologies and Expression Analysis (LTEA) Assay for Cytochrome P450 (CYP1A1) using HepaRG (AID 2283454); settings: mRNA level, 48 h; actives raise or lower the signal
Procedure, shortened: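 Differentiated human HepaRG cells, after 48 h plating, exposed in duplicate for 48 h in serum-free induction medium to 8 half-log concentrations up to 100 uM in 0.5% DMSO. CYP1A1 mRNA by qRT-PCR, normalized to ACTB/GAPDH/POLR2A; bidirectional fit versus DMSO.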

Chain of Fatty acid synthase (Homo sapiens) (P49327 whole entry, looked up): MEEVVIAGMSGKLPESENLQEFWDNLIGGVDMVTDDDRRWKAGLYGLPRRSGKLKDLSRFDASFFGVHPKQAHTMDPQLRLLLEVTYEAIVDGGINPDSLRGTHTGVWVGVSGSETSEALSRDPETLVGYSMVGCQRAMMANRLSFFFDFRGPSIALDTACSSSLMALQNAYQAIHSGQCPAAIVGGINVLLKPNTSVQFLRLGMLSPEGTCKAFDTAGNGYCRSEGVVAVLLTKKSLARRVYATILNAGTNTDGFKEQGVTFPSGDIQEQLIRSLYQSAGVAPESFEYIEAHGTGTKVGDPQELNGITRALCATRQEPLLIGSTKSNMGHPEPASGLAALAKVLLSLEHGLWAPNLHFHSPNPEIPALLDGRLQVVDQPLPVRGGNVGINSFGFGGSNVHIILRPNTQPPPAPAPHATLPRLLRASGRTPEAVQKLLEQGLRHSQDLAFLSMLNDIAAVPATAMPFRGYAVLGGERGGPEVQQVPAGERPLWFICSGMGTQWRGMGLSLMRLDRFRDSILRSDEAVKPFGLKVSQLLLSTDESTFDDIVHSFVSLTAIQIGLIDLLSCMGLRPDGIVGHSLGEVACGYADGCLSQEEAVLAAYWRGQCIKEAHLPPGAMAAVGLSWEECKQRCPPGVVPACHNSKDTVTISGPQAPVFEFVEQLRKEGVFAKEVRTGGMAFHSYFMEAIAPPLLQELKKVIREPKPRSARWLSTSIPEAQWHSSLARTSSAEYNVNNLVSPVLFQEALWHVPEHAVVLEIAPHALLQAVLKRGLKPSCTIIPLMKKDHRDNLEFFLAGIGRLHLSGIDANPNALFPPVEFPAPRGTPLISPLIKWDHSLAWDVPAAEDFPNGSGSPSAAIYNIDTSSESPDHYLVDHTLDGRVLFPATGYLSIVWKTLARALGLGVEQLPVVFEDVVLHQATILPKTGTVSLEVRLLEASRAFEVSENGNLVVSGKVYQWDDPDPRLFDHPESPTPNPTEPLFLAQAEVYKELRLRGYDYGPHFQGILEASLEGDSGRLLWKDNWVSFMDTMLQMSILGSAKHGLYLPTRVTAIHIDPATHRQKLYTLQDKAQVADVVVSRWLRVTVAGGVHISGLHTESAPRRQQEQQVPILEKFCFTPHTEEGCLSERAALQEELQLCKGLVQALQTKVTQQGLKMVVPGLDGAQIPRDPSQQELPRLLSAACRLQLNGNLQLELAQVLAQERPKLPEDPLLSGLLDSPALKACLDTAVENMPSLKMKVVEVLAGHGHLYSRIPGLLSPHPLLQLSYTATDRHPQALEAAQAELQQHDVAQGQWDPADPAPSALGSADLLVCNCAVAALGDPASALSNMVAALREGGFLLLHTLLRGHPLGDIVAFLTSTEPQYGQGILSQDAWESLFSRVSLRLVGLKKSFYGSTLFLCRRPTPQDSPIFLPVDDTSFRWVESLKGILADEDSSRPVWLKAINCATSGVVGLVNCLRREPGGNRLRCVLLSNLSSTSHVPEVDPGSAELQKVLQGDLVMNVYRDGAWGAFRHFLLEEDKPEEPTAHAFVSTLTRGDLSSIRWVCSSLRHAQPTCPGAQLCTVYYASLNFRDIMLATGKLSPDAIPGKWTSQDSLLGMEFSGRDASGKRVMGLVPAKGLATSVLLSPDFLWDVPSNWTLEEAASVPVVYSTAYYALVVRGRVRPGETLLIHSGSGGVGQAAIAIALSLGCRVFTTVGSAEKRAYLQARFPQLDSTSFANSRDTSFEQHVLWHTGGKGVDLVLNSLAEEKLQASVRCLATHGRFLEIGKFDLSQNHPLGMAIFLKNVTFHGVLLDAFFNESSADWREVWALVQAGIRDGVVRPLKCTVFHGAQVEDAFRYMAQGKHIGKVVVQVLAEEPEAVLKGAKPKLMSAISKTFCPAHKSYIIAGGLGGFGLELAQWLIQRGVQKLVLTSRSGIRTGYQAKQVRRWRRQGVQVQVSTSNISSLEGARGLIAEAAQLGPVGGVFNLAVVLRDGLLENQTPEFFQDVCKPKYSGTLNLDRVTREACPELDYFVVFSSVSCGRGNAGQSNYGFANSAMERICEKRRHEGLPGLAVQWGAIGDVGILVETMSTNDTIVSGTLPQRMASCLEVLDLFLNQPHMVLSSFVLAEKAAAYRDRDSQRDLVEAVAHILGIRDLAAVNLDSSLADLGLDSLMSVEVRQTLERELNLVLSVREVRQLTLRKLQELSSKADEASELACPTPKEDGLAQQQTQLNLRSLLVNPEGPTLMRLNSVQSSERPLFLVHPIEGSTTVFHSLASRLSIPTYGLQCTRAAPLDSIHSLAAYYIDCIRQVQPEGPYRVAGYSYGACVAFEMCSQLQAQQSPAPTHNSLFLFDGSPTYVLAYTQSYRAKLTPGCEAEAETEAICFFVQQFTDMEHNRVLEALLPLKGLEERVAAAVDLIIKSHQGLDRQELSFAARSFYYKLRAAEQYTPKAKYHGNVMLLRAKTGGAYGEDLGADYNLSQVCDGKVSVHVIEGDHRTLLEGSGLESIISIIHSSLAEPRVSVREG
Chain of Broad substrate specificity ATP-binding cassette transporter ABCG2 (Homo sapiens) (Q9UNQ0 whole entry, looked up): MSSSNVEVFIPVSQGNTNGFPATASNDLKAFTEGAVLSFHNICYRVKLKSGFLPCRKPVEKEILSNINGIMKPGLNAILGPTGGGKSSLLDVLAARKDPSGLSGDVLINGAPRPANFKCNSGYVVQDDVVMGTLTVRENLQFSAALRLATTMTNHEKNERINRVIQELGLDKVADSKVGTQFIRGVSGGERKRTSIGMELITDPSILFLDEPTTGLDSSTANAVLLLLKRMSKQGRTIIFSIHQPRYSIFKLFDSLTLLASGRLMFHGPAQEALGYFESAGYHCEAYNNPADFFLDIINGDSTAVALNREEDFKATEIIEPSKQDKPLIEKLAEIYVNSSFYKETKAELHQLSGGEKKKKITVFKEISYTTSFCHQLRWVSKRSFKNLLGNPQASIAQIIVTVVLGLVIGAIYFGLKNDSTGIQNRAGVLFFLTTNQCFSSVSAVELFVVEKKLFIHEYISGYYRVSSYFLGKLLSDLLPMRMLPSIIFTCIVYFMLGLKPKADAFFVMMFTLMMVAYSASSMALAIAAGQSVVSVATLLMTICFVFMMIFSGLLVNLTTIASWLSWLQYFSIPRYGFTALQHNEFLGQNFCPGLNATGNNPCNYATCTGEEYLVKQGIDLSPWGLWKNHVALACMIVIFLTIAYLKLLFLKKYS

SMILES: C[C@]12CC[C@@H]3c4ccc(O)cc4CC[C@H]3[C@@H]1CC[C@H]2O
- AC50 [1]: 2000 nM (active)
- outcome [2]: inactive
- outcome [3]: inactive
- outcome [4]: inactive
- AC50 [5]: 50 µM (active)
- outcome [6]: inactive
- outcome [7]: inactive
- outcome [8]: inactive
- outcome [9]: inactive
- outcome [10]: inactive
- outcome [11]: inactive
- outcome [12]: inactive
- outcome [13]: inactive
- outcome [14]: inactive
- AC50 [15]: 69 µM (active)
- outcome [16]: inactive
- AC50 [17]: 5.42 µM (active)

SMILES: CC(C)(C)c1cc(/C=C2\SC(N)=NC2=O)cc(C(C)(C)C)c1O
- AC50 [1]: 897 nM (active)
- outcome [2]: inactive
- AC50 [3]: 12.2 µM (active)
- outcome [4]: inactive
- AC50 [5]: 22.2 µM (active)
- AC50 [7]: 16.5 µM (active)
- AC50 [18]: 23.9 µM (active)
- outcome [19]: inactive
- AC50 [8]: 27.5 µM (active)
- outcome [9]: inactive
- outcome [10]: inactive
- outcome [11]: inactive
- outcome [12]: inactive
- AC50 [14]: 50 µM (active)
- AC50 [15]: 24.6 µM (active)
- AC50 [16]: 27.6 µM (active)
- outcome [17]: inactive

SMILES: CCCOC(=O)c1cc(O)c(O)c(O)c1
- outcome [2]: inactive
- outcome [3]: inactive
- outcome [4]: inactive
- outcome [5]: inactive
- outcome [6]: inactive
- outcome [7]: inactive
- AC50 [19]: 10.1 µM (active)
- outcome [8]: inactive
- outcome [9]: inactive
- outcome [10]: inactive
- outcome [11]: inactive
- AC50 [12]: 4.06 µM (active)
- outcome [14]: inactive
- outcome [15]: inactive
- AC50 [16]: 6.03 µM (active)
- AC50 [17]: 4.97 µM (active)

SMILES: CCCCCCCC[Si](OCC)(OCC)OCC
- outcome [1]: inactive
- outcome [2]: inactive
- outcome [3]: inactive
- outcome [4]: inactive
- outcome [5]: inactive
- outcome [6]: inactive
- outcome [7]: inactive
- outcome [18]: inactive
- outcome [19]: inactive
- outcome [8]: inactive
- outcome [9]: inactive
- outcome [10]: inactive
- outcome [11]: inactive
- outcome [12]: inactive
- outcome [13]: inactive
- outcome [14]: inactive
- outcome [15]: inactive
- outcome [16]: inactive
- outcome [17]: inactive

SMILES: Oc1ccccc1
- outcome [2]: inactive
- outcome [3]: inactive
- outcome [4]: inactive
- outcome [5]: inactive
- outcome [6]: inactive
- outcome [7]: inactive
- outcome [18]: inactive
- outcome [19]: inactive
- outcome [8]: inactive
- outcome [9]: inactive
- outcome [10]: inactive
- outcome [11]: inactive
- outcome [12]: inactive
- outcome [13]: inactive
- outcome [14]: inactive
- outcome [15]: inactive
- outcome [16]: inactive
- outcome [17]: inactive

SMILES: Cc1cc2c(cc1C(F)(F)F)N(C(=O)Nc1ccc(Oc3cccnc3C)nc1)CC2
- AC50 [1]: 257 nM (active)
- AC50 [2]: 78.5 µM (active)
- outcome [3]: inactive
- outcome [4]: inactive
- outcome [5]: inactive
- AC50 [7]: 46 µM (active)
- AC50 [18]: 46 µM (active)
- AC50 [8]: 72.6 µM (active)
- AC50 [9]: 80.9 µM (active)
- AC50 [10]: 78.1 µM (active)
- outcome [11]: inactive
- outcome [12]: inactive
- outcome [13]: inactive
- AC50 [14]: 11.6 µM (active)
- AC50 [15]: 3.86 µM (active)
- outcome [16]: inactive
- AC50 [17]: 11 µM (active)

— PubChem BioAssay (EPA / NIEHS)
